The results in this text go back to PubChem BioAssay (NCI).

This is part of a sample that, as a whole, favours compounds with a hit. Of some 83,000 tested, about 20% had one in any assay.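 Note: values are percent growth. 100 is the growth of untreated cells, values between 100 and 0 indicate rising inhibition; between -100 and 0 indicates cell death.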 A number with no mark means an inactive call. Active and inactive are the calls of the source. Rule for the calls: active = growth percent below 10; inactive = the rest.

What all share (assay): NCI-60 one-dose screen, 48 h (100 = growth as untreated, 0 = no growth, -100 = all killed)
The test system of test [1] is HCT-15 colon. As to conditions: 10 µM unless noted.
The test system of test [2] is HT29 colon. As to conditions: 10 µM unless noted.
Test [3] deals with SNB-75 CNS. As to conditions: 10 µM unless noted.
Test [4] deals with SNB-19 CNS. As to conditions: 10 µM unless noted.
Test [5] concerns U251 CNS. As to conditions: 10 µM unless noted.
The test system of test [6] is PC-3 prostate. As to conditions: 10 µM unless noted.
Test [7] concerns SK-MEL-5 melanoma. As to conditions: 10 µM unless noted.
Test [8] concerns UACC-62 melanoma. As to conditions: 10 µM unless noted.
In test [9] the test system is LOX IMVI melanoma. As to conditions: 10 µM unless noted.
Test [10] relates to SK-MEL-28 melanoma. As to conditions: 10 µM unless noted.
Test [11] deals with SK-MEL-2 melanoma. As to conditions: 10 µM.
Test [12] concerns EKVX NSCLC. As to conditions: 10 µM unless noted.
In test [13] the test system is SN12C renal. As to conditions: 10 µM unless noted.
The subject of test [14] is TK-10 renal. As to conditions: 10 µM unless noted.
The subject of test [15] is ACHN renal. As to conditions: 10 µM unless noted.
The subject of test [16] is CAKI-1 renal. As to conditions: 10 µM unless noted.
In test [17] the test system is CCRF-CEM leukemia. As to conditions: 10 µM unless noted.
Test [18] relates to MOLT-4 leukemia. As to conditions: 10 µM unless noted.
Test [19] concerns UO-31 renal. As to conditions: 10 µM unless noted.
For test [20], the system named is A498 renal. As to conditions: 10 µM unless noted.

In the case of `N#Cc1c(NC(=O)c2cccs2)[n+]([O-])c2ccc(F)cc2[n+]1[O-]`, the growth was 74.6% in test [1]; 97.6% in [2]; 81.1% in [3]; 98% in test [4]; 93.2% in [5]; 77.3% in test [6]. Besides, the growth in [7] is 2.84% (active); in test [8] it was 83.2%; in test [9] it was 89.9%; in test [10], 112%; in test [11], 92.9%; in test [12] it was 86.4%. For the same compound, the growth in [13] was 98.3%; in test [14], 117%; in [15], 89%; in [16], 90.7%; in test [17] it was 77.7%; in [18], 90.2%.

Consider `Nc1cc2c(cc1Br)-c1c(C(=O)O)cccc1C2O` (stereo not drawn), for which the growth in test [1] was 108%; in test [2], 106%; in test [3] it was 90.2%; in test [4] it was 99.5%; in test [5] it was 97.4%; in test [6], 82.2%. Also, the growth in test [7] is 99.9%; in test [8], 90.9%; in test [9], 95.8%; in test [10], 102%; in test [11], 131%; in [12], 88.3%. The growth in [13] was 109%; in [19], 102%; in [14], 117%; in test [15], 108%; in test [20], 129%; in test [17], 124%. In addition, in [18], the growth was 115%.

For the compound `CCCC(=O)OCC1OC(n2cnc3c(=S)nc(N)[nH]c32)C(OC(=O)CCC)C1OC(=O)CCC` (stereo not drawn), the growth is 50.2% in test [1]; 30.2% in test [2]; 34.8% in [3]; 89.3% in test [4]; 68.2% in [5]; 76.1% in test [6]. Also, the growth in [7] was 42.8%; in test [8] it was 8.36% (active); in test [9], 12%; in [10] it was 75.8%; in [11], 15%; in test [12], 42.4%. Besides, the growth in test [13] is 42.8%; in [19] it was 43.3%; in test [14], 23.5%; in test [15], 39.7%; in test [20], -2.02% (active); in [18] it was 0.324% (active).

Take `Nc1ncnc2c1ccn2-c1cccc(NC(=O)c2ccc(N3CCOCC3)c(C(F)(F)F)c2)c1`: the growth in [1] is 31.5%; in test [2], 38.2%; in test [3] it was 67.3%; in test [4], 95.7%; in test [5], 39.5%; in test [6], 35.6%. The growth is 41.6% in [7]; 43.4% in test [8]; 41.2% in [9]; 81.2% in test [10]; 37.7% in [11]; 56% in [12]. Besides, the growth was 47.8% in [13]; 22% in test [19]; 30.9% in test [15]; 26.3% in [16]; 63.3% in test [20]; 20.5% in [17]. The growth in [18] was 47.8%.

As to `Clc1nc(Cl)c2ncn(C/C=C\Cn3cnc4c(Cl)nc(Cl)nc43)c2n1`, the growth in test [1] is -44.7% (active); in [2] it was -65.9% (active); in [3] it was -25.7% (active); in test [4], 9.97% (active); in test [5], -56.5% (active); in test [6], -57.6% (active). Also, the growth is -81.5% (active) in test [7]; -72.7% (active) in test [8]; -80.1% (active) in test [9]; -19% (active) in test [10]; 23.5% in test [11]; -68% (active) in test [12]. Also, the growth in test [13] was -11.3% (active); in test [14], -45.6% (active); in [15] it was -94.5% (active); in test [16], -97.2% (active); in test [20], -18.2% (active); in [17] it was -73.4% (active). In addition, in test [18], the growth is -55.4% (active).

As for `COc1cc2c(cc1OCCCCN1CCN(CC(=O)Nc3ccc(Cl)cc3C(=O)c3ccccc3Cl)CC1)N=CC1CCCN1C2=O` (stereo not drawn), the growth in [1] is -65.6% (active); in [2], -61.4% (active); in test [3], -84.7% (active); in test [4], -57.3% (active); in test [5] it was -88.4% (active); in [6], -98.6% (active). Moreover, the growth in test [7] is -92.6% (active); in test [8], -85.1% (active); in test [9] it was -84.4% (active); in test [10], -86% (active); in test [11] it was -67.5% (active); in test [12], -79% (active). Moreover, the growth in test [13] was -81.1% (active); in test [14] it was -90.1% (active); in test [15] it was -92.4% (active); in test [16], -89.8% (active); in test [20], -97.2% (active); in test [18], -44.7% (active).

Consider `O=C1CSC(c2c(F)cccc2Cl)N1NC(=O)C(O)(c1ccccc1)c1ccccc1` (stereo not drawn), for which the growth is 102% in test [1]; 95.9% in test [2]; 82.9% in [3]; 98.4% in [4]; 95.7% in [5]; 95.5% in test [6]. In addition, the growth in [7] is 89.5%; in test [8], 82.8%; in test [9], 94.2%; in test [10], 107%; in test [11], 103%; in test [12], 95.2%. The growth in test [13] is 93.8%; in [14], 113%; in test [15], 99.9%; in test [16], 93.3%; in test [20] it was 102%; in test [17], 97%. In test [18], the growth was 74%.

Turning to `Cc1cc2c3c(cccc3c1)C(=O)c1ccccc1-2`, the growth in test [1] was 93.5%; in [2] it was 94.9%; in test [3] it was 111%; in test [4] it was 97.8%; in test [5] it was 98.8%; in test [6], 93.6%. Moreover, the growth in test [7] is 95.2%; in test [8], 85.1%; in test [9], 86.8%; in test [10], 105%; in test [11], 105%; in test [12], 78.1%. Also, the growth in test [13] is 97%; in [19], 60.5%; in test [14], 106%; in [15], 97.6%; in [20], 93.2%; in test [18] it was 87.2%.
